The results in this text go back to PubChem BioAssay AID1851 (National Center for Advancing Translational Sciences (NCATS), 2009).

The term AC50 denotes the concentration at which the activity in the assay is half-maximal.

Out of some 16,000 compounds screened, about 5,700 (36%) were called active. About 24% were inconclusive and are not listed. Some of the results follow. A number with no mark means an inactive call. The call rests on the fitted dose curve; in most records, active means well fitted curve in the direction sought with a large enough effect; inconclusive means small, poorly fitted or top-dose-only effect, or effect the other way; inactive means no such curve, though single readings can be large or run the other way.
On the % scale 0 is the no-effect control and ±100 the full control effect.

The target in the assay is Cytochrome P450 1A2 (Homo sapiens) (UniProt P05177). As to the kind of experiment: Cytochrome panel assay with activity outcomes. Conditions: recombinant CYP, pro-luciferin dealkylation, luminescence, p450-cyp1a2; series mostly up to 57.1 µM; activity, negative = inhibition: at the top concentration.
Chain of Cytochrome P450 1A2 (Homo sapiens) (P05177 whole entry, looked up): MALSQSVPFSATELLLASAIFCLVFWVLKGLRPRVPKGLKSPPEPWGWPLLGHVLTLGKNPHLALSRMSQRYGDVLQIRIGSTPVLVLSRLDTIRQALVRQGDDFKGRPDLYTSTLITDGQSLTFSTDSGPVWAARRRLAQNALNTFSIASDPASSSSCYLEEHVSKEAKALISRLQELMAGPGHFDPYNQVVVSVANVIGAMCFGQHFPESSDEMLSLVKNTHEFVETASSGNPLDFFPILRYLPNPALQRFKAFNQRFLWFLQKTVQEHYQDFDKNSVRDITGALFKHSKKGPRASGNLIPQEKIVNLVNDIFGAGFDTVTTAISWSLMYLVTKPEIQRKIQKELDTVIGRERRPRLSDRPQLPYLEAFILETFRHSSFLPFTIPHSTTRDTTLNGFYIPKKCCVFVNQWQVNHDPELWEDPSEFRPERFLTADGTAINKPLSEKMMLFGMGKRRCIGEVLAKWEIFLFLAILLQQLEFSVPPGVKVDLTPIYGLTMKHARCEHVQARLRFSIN
Consider `CN1[C@@H]2CCC[C@H]1CC(=O)C2`, for which the activity, negative = inhibition is -13.3% [at 25.6 µM]. Same read-out and setting: under `COc1cc2c3cc1Oc1cc(ccc1O)C[C@@H]1c4c(cc(OC)c(O)c4Oc4cccc(c4)C[C@H]3N(C)CC2)CC[N+]1(C)C` stands -8.38% [at 25.6 µM]; under `CCC1=C(C[C@H]2NCCc3cc(OC)c(OC)cc32)C[C@H]2c3ccccc3CCN2C1`, -6.07% [at 11.4 µM]. The same measure, in the same setting: under `N[C@@H](Cc1ccccc1)P(=O)(O)O` stands -13.6% [at 11.4 µM]; under `CN[C@H](Cc1ccccc1)c1cccc(OC)c1O`, -11.6% [at 11.4 µM]. `C=CCN1C(=O)c2ccccc2Sc2ccc(C(=O)N3CCC4(CC3)OCCO4)cc21`: the AC50 entry was “inactive”.

With `O=C1C=CC(=O)c2c1ccc1c2ccc2ccccc21`, the concentration at half-maximal activity (AC50) was 0.794 µM (active). `Cc1sc2ccccc2c1CC1=NCCN1`: the AC50 was 2.51 µM (active). Turning to `C[N+]1(C)[C@@H]2CC[C@H]1CC(OC(=O)[C@@H](CO)c1ccccc1)C2` (stereo not given in full), the AC50 result is “inactive”. Still for that read-out and setting: under `c1cc(CN2CCC3(CCNCC3)CC2)ccn1` stands “inactive”; under `Cc1cc(OCC(=O)OC(C)C)c2c3c(c(=O)oc2c1)CCCC3`, 3.55 µM (active).

With `CC(C)NC(=O)N1CCC2(CC1)CCN(C(=O)Oc1ccccc1)CC2`, the “activity, negative = inhibition” value was 3.33%.

Regarding `O=C(Oc1ccccc1)N1CCC2(CCN(Cc3nccs3)CC2)CC1`, the “activity, negative = inhibition” value was -4.58%. Still for that read-out and setting: under `O=C(O)/C=C\c1ccc[c]([Sb](=[O])([OH])[OH])c1` stands -9.5% [at 2.29 µM].

On to `CC(C)(C)c1cc(C=C(C#N)C#N)cc(C(C)(C)C)c1O`, for which the AC50 is 10 µM (active). Regarding `CCOC(=O)C1Cc2c([nH]c3ccccc23)CN1` (stereo not given), the AC50 is 5.01 µM (active). Regarding `CN(C)CS/C(N)=N/[C@H](O)C(Cl)(Cl)Cl`, the “activity, negative = inhibition” value was 4.09% [at 2.29 µM].

Consider `C[N+]1(C)[C@@H]2CC(OC(=O)[C@@H](CO)c3ccccc3)C[C@@H]1[C@H]1O[C@H]12` (stereo not given in full), for which the activity, negative = inhibition was -22.8% [at 11.4 µM]. The same measure, in the same setting: under `O=C(Oc1ccccc1)N1CCC2(CC1)CN(C(c1ccccc1)c1ccccc1)C2` stands -14.2%. For the compound `CS(=N)(=O)CC[C@H](N)P(=O)(O)O` (stereo not given in full), the “activity, negative = inhibition” value is -13.9% [at 11.4 µM]. The same measure, in the same setting: under `CC[C@@]1(O)C(=O)OCc2c1cc1n(c2=O)Cc2cc3c(NC(=O)CN)cccc3nc2-1` stands -12.3% [at 2.29 µM]; under `CC(C)[C@@]1(NC(=O)[C@@H]2C[C@H]3c4cccc5[nH]cc(c45)C[C@@H]3N(C)C2)O[C@]2(O)[C@H]3CCCN3C(=O)[C@H](Cc3ccccc3)N2C1=O`, -7.15% [at 25.6 µM].

Regarding `Oc1ccc2c3c1O[C@@H]1c4[nH]c5c(c4C[C@@]4(O)[C@@H](C2)N(CC2CC2)CC[C@]314)C[C@]1(O)[C@@H]2Cc3ccc(O)c4c3[C@@]1(CCN2CC1CC1)[C@H]5O4`, the “activity, negative = inhibition” value is -5.25%. Still for that read-out and setting: under `CC(C)C[C@H](NP(=O)(O)O[C@@H]1O[C@@H](C)[C@@H](O)[C@@H](O)[C@H]1O)C(=O)N[C@@H](Cc1c[nH]c2ccccc12)C(=O)O` stands -1.79%. In the case of `c1ccc(N2CC[C@@]3(CCCNC3)C2)nc1`, the “activity, negative = inhibition” value was 3.64%. Same read-out and setting: under `O=S(=O)(c1ccccc1)N1CCCCC1c1cccnc1` (stereo not given) stands -6.92%. For the compound `O=C(Nc1ccc(Cl)cc1C(=O)c1ccccc1)c1ccco1`, the AC50 is 2.51 µM (active).

Consider `O=C(O)/C=C(\CC(=O)O)C(=O)O`, for which the “activity, negative = inhibition” value is -6.78% [at 11.4 µM].

On to `C[C@]12CCC3c4ccc(OCC(=O)O)cc4CCC3C1CCC2=O` (stereo not given in full), for which the “activity, negative = inhibition” value was 0.71% [at 2.29 µM].

On to `CCCN1CCC[C@@H]2Cc3nc(N)ncc3C[C@H]21`, for which the AC50 result was “inactive”. On the same count and under the same terms, under `COc1cc2c(cc1O)C[C@H]1c3c(cc(O)c(OC)c3-2)CCN1C` stands 2.51 µM (active); under `COc1cc(CCN)c(OC)c(OC)c1`, 3.16 µM (active). On to `N[C@@H]1C=CC=C(C(=O)O)C1`, for which the “activity, negative = inhibition” value was -6.11%. `CC(C)(C)C(=O)CP(=O)(O)O`: the “activity, negative = inhibition” value is -9.4% [at 11.4 µM]. Take `O=C(c1cc(=O)[nH]c2ccc(Br)cc12)N1CCC2(CC1)OCCO2`: the “activity, negative = inhibition” value was 7.44%.

With `CN1CCN(c2ncc3ncc(=O)n(C)c3n2)CC1`, the AC50 is 12.6 µM (active).

Take `C=C[C@]12CN(C)[C@H]3C1[C@@]1(C(=O)Nc4ccccc41)[C@H]1C[C@H]2[C@H]3CO1`: the activity, negative = inhibition was -3.88% [at 25.6 µM]. For the compound `CCCCN1C(=O)/C(=C/c2ccc(N(C)C)cc2)C(=O)N(Cc2ccco2)C1=O`, the AC50 was 15.8 µM (active).

As for `CNCCc1c[nH]c2ccc(O)cc12`, the “activity, negative = inhibition” value is -22.8%. Consider `C[C@@H]1[C@@H](C)N1C[C@H](O)Cn1ccnc1[N+](=O)[O-]` (stereo not given in full), for which the activity, negative = inhibition was -13.2% [at 11.4 µM]. On the same count and under the same terms, under `N[C@H](Cn1ccc(=O)[nH]c1=O)C(=O)O` stands -3.21%. In the case of `CC1(C)N=C(N)N=C(N)N1c1cccc(C(=O)Nc2ccc(S(=O)(=O)F)cc2)c1`, the “activity, negative = inhibition” value is -15.8% [at 11.4 µM]. On to `CP(=O)(O)CCCN`, for which the “activity, negative = inhibition” value is -5.13%. Same read-out and setting: under `CC[N+](C)(C)c1cccc(O)c1` stands -7.54%; under `O=C(O)C[O][Sb][O]CC(=O)O`, -7.83% [at 2.29 µM].
